The experiment concerns the target Apelin receptor (Homo sapiens) (UniProt P35414). Description: apelin receptor inhibitors, beta-arrestin readout – cell-based, luminescence, single concentration, uHTS hits, confirmation (AID 2766). As to conditions: APJ beta-arrestin recruitment, antagonist mode, at 20 µM, hits give high values. Background: Arrestin recruitment assays detect the binding of arrestin to an activated receptor.

Some of the results follow. A number with no mark means an inactive call. Rule as the data show it: active = inhibition above about 50%; inactive = the rest.

Apelin receptor (Homo sapiens), sequence (P35414 whole entry, looked up): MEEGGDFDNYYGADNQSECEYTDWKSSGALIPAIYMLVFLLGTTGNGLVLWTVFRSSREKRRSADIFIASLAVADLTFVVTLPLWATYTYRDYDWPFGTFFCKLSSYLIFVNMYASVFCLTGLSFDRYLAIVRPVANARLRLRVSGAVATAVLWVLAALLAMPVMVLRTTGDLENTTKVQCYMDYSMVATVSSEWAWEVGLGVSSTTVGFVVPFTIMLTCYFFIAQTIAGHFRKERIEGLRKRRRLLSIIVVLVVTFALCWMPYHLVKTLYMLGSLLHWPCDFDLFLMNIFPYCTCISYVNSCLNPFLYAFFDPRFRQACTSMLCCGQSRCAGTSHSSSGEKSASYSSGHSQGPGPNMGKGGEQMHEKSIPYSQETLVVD

As for `CCOC(=O)c1c(N)n(Cc2ccccc2)c2nc3ccccc3nc12`, the inhibition (commonly the relative decrease from the control value, in per cent) is 35%.

For the origin of these results see PubChem BioAssay AID2766 (Sanford-Burnham Center for Chemical Genomics, 2010).
